Test results as given in PubChem BioAssay (NCI).
The panel holds about 83,000 compounds, 20% with a hit somewhere; the sample as a whole holds those more often.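 Assay: single dose, 48 h. Readout: percent growth (0 = no net growth; negative = cell death). Active: <10.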 Activity calls are given as the source filed them.

Test system: UO-31 renal
Experiment: NCI-60 one-dose screen, 48 h (100 = growth as untreated, 0 = no growth, -100 = all killed)
Conditions: 10 µM unless noted

Structure (SMILES)	growth
O=C(NCCCN1CCOCC1)c1cccc(N2C(=O)/C(=C/c3ccc(F)cc3)SC2=S)c1	70.7% (inactive)
CC(C)NC1CCC(Nc2ccnc3cc(Cl)ccc23)CC1 (stereo not drawn)	68.8% (inactive)
Fc1ccc(-c2nn(-c3ccccc3)cc2-c2nc3ccccc3o2)cc1	60.6% (inactive)
COc1ccc(C/C(C)=C(/c2ccc(OCCN3CCCCC3)cc2)c2ccc(OC(=O)NCc3ccccc3)cc2)cc1	-92.2% (active)
Cn1cc(-c2nonc2-c2c[nH]c3ccc(Br)cc23)c2cc(Br)ccc21	24.4% (inactive)
Cn1c(=O)c2c(nc(NC3=NS(=O)(=O)c4ccccc43)n2CC(=O)N2CCc3ccccc32)n(C)c1=O	75.9% (inactive)
Clc1ccc(Nc2nnc(COc3ccccc3)c3ccccc23)cc1	-12.3% (active)
O=[N+]([O-])c1ccc(S(=O)(=O)N2CCN(C3=NS(=O)(=O)c4ccccc4N3c3ccccc3)CC2)cc1	76.8% (inactive)
CCNC(=O)c1[nH]cc(-c2ccccc2)c1-c1cc(OC)c2c(c1OC)OCO2	76% (inactive)
COCCn1c(-c2csc(-c3cn(C)c4ccc(OC)cc34)n2)cc2cccnc21	54.9% (inactive)
S=C(Nc1ccc(-c2nc(N3CCOCC3)c3cccn3n2)cc1)Nc1cccnc1	15.1% (inactive)
COc1cc(CNC(=O)CCCC/C=C/C(C)C)ccc1OCc1nnc(Nc2ccc([N+](=O)[O-])cc2)o1	58.7% (inactive)
N#CC1=C(c2ccc(Cl)cc2)Nc2c(c(-c3ccc(Cl)cc3)nn2-c2ccccc2)C12C(=O)Nc1ccc(Cl)cc12 (stereo not drawn)	23.5% (inactive)
CCOC(=O)/C=C1\S/C(=N\Nc2cc(=O)[nH]c3ccc(Cl)cc23)N(c2ccccc2)C1=O	75.2% (inactive)
COc1cccc(NC(=O)Cn2cc(CN3CCN(c4ccnc5cc(Cl)ccc45)CC3)nn2)c1	62% (inactive)
COc1cc(N2C(=O)[C@H](O)C2c2ccc(SC)cc2)cc(OC)c1OC (stereo partly drawn)	43.5% (inactive)
CSc1nnc(-c2cnn3c2NC(c2ccccc2)C3)n1-c1ccc(C(F)(F)F)cc1 (stereo not drawn)	53.7% (inactive)
N=C(N)c1ccc(-c2ccc(-c3ccc(F)cc3)o2)o1	15.5% (inactive)
CC1=NN(c2nc(SCC(=O)Nc3nc4ccc(C)cc4s3)nc(-c3ccccc3)c2C#N)C(=O)C1	67.8% (inactive)
C/C(Nc1ccc(Cl)c(Cl)c1)=C1\CCOC1=O	84.3% (inactive)

Structure (SMILES)	growth
N#Cc1cccc(-c2c(-c3ccc4ccccc4c3)oc3ccccc3c2=O)c1	51.4% (inactive)
CC(C)N1CCN(Cc2ccc3c(NNC(=O)c4ccccc4)nc4cc(F)ccc4n23)CC1	8.43% (active)
O=S(=O)(NCCCNc1nccc(-c2c(-c3ccc(F)c(O)c3)nc3occn23)n1)c1ccccc1	75% (inactive)
O=C1NCCC12CCN(c1c(Cl)cncc1-c1ccc(O)cc1)CC2	77.8% (inactive)
Cc1cccnc1NC(=S)Nc1ncccc1C	108% (inactive)
COc1ccc2c3c([nH]c2c1)C(=O)c1nc(C)ccc1C3=O	39.6% (inactive)
CC1Cc2c(Cl)ncnc2N(C)c2ccc(F)cc21 (stereo not drawn)	79.6% (inactive)
O=C1c2cc(Cl)ccc2S(=O)(=O)c2c(NCCCNCCO)nc3ccccc3c21	-94.4% (active)
O=C(c1ccc(Cl)cc1)N1CCN(c2ccnc3cc(Cl)ccc23)CC1	58% (inactive)
Cc1nnc(NC(=O)c2nc(S(=O)(=O)Cc3ccc(F)cc3)ncc2Cl)s1	73.6% (inactive)
COc1ccc2[nH]cc(-c3nc(-c4cn(C)c5c(Cl)nccc45)cs3)c2c1	36.6% (inactive)
COc1ccc(/C(C)=C(/c2ccc(OCCCN(C)C)cc2)c2ccc(OC(=O)Cc3ccccc3)cc2)cc1	53.4% (inactive)
CCOc1nc(-c2ccccc2)cc2c(O)c(C(=O)NN)[nH]c(=O)c12	88.6% (inactive)
Cn1c(=O)c2[nH]c(N/N=C/c3ccccc3Br)nc2n(C)c1=O	92.4% (inactive)
Clc1ccc(Sc2cnc(-c3ccccc3)o2)cc1	78.4% (inactive)
O=C(Nc1nn(-c2ccc(Cl)cc2Cl)nc1-c1ccccc1)c1ccccc1	67.6% (inactive)
Cc1ccc(/C=N/Nc2nc(Nc3ccccc3)nc(-n3nc(C)cc3C)n2)cc1	20.1% (inactive)
O=C(Nc1cc(Cl)ccc1O)c1ccc(Nc2ccnc(C(F)(F)F)c2)cc1	12.6% (inactive)
CC(C)(C)c1cc(-c2nc3ccc(N4CCN(S(C)(=O)=O)CC4)cc3[nH]2)cc(C(C)(C)C)c1O	97% (inactive)

Test system: TK-10 renal
Experiment: as above
Conditions: 10 µM unless noted

Structure (SMILES)	growth
O=C(NCCCN1CCOCC1)c1cccc(N2C(=O)/C(=C/c3ccc(F)cc3)SC2=S)c1	100% (inactive)
CC(C)NC1CCC(Nc2ccnc3cc(Cl)ccc23)CC1 (stereo not drawn)	86.8% (inactive)
Fc1ccc(-c2nn(-c3ccccc3)cc2-c2nc3ccccc3o2)cc1	126% (inactive)
COc1ccc(C/C(C)=C(/c2ccc(OCCN3CCCCC3)cc2)c2ccc(OC(=O)NCc3ccccc3)cc2)cc1	-90.7% (active)
Cn1cc(-c2nonc2-c2c[nH]c3ccc(Br)cc23)c2cc(Br)ccc21	39.6% (inactive)
Cn1c(=O)c2c(nc(NC3=NS(=O)(=O)c4ccccc43)n2CC(=O)N2CCc3ccccc32)n(C)c1=O	108% (inactive)
Clc1ccc(Nc2nnc(COc3ccccc3)c3ccccc23)cc1	-17.5% (active)
O=[N+]([O-])c1ccc(S(=O)(=O)N2CCN(C3=NS(=O)(=O)c4ccccc4N3c3ccccc3)CC2)cc1	118% (inactive)
CCNC(=O)c1[nH]cc(-c2ccccc2)c1-c1cc(OC)c2c(c1OC)OCO2	106% (inactive)
COCCn1c(-c2csc(-c3cn(C)c4ccc(OC)cc34)n2)cc2cccnc21	43.6% (inactive)
S=C(Nc1ccc(-c2nc(N3CCOCC3)c3cccn3n2)cc1)Nc1cccnc1	21.4% (inactive)
COc1cc(CNC(=O)CCCC/C=C/C(C)C)ccc1OCc1nnc(Nc2ccc([N+](=O)[O-])cc2)o1	84.1% (inactive)
N#CC1=C(c2ccc(Cl)cc2)Nc2c(c(-c3ccc(Cl)cc3)nn2-c2ccccc2)C12C(=O)Nc1ccc(Cl)cc12 (stereo not drawn)	44.9% (inactive)
CCOC(=O)/C=C1\S/C(=N\Nc2cc(=O)[nH]c3ccc(Cl)cc23)N(c2ccccc2)C1=O	107% (inactive)
COc1cccc(NC(=O)Cn2cc(CN3CCN(c4ccnc5cc(Cl)ccc45)CC3)nn2)c1	104% (inactive)
COc1cc(N2C(=O)[C@H](O)C2c2ccc(SC)cc2)cc(OC)c1OC (stereo partly drawn)	40.7% (inactive)
CSc1nnc(-c2cnn3c2NC(c2ccccc2)C3)n1-c1ccc(C(F)(F)F)cc1 (stereo not drawn)	70.6% (inactive)
N=C(N)c1ccc(-c2ccc(-c3ccc(F)cc3)o2)o1	49.9% (inactive)
CC1=NN(c2nc(SCC(=O)Nc3nc4ccc(C)cc4s3)nc(-c3ccccc3)c2C#N)C(=O)C1	131% (inactive)
C/C(Nc1ccc(Cl)c(Cl)c1)=C1\CCOC1=O	104% (inactive)

Structure (SMILES)	growth
N#Cc1cccc(-c2c(-c3ccc4ccccc4c3)oc3ccccc3c2=O)c1	73.1% (inactive)
CC(C)N1CCN(Cc2ccc3c(NNC(=O)c4ccccc4)nc4cc(F)ccc4n23)CC1	36.2% (inactive)
O=S(=O)(NCCCNc1nccc(-c2c(-c3ccc(F)c(O)c3)nc3occn23)n1)c1ccccc1	122% (inactive)
O=C1NCCC12CCN(c1c(Cl)cncc1-c1ccc(O)cc1)CC2	86.9% (inactive)
Cc1cccnc1NC(=S)Nc1ncccc1C	90.1% (inactive)
COc1ccc2c3c([nH]c2c1)C(=O)c1nc(C)ccc1C3=O	109% (inactive)
CC1Cc2c(Cl)ncnc2N(C)c2ccc(F)cc21 (stereo not drawn)	98.9% (inactive)
O=C1c2cc(Cl)ccc2S(=O)(=O)c2c(NCCCNCCO)nc3ccccc3c21	-79.6% (active)
O=C(c1ccc(Cl)cc1)N1CCN(c2ccnc3cc(Cl)ccc23)CC1	108% (inactive)
Cc1nnc(NC(=O)c2nc(S(=O)(=O)Cc3ccc(F)cc3)ncc2Cl)s1	79% (inactive)
COc1ccc2[nH]cc(-c3nc(-c4cn(C)c5c(Cl)nccc45)cs3)c2c1	71.1% (inactive)
COc1ccc(/C(C)=C(/c2ccc(OCCCN(C)C)cc2)c2ccc(OC(=O)Cc3ccccc3)cc2)cc1	95.2% (inactive)
CCOc1nc(-c2ccccc2)cc2c(O)c(C(=O)NN)[nH]c(=O)c12	120% (inactive)
Cn1c(=O)c2[nH]c(N/N=C/c3ccccc3Br)nc2n(C)c1=O	82.8% (inactive)
Clc1ccc(Sc2cnc(-c3ccccc3)o2)cc1	85.1% (inactive)
O=C(Nc1nn(-c2ccc(Cl)cc2Cl)nc1-c1ccccc1)c1ccccc1	117% (inactive)
Cc1ccc(/C=N/Nc2nc(Nc3ccccc3)nc(-n3nc(C)cc3C)n2)cc1	3.47% (active)
O=C(Nc1cc(Cl)ccc1O)c1ccc(Nc2ccnc(C(F)(F)F)c2)cc1	79% (inactive)
CC(C)(C)c1cc(-c2nc3ccc(N4CCN(S(C)(=O)=O)CC4)cc3[nH]2)cc(C(C)(C)C)c1O	90.4% (inactive)
